From PubChem
nsP2pro inh = CHIKV nsP2 protease inhibition, primary qHTS | AID 1964107 | Potency, µM (doses to about 24.9 µM), without a hit: at the highest dose activity change, negative = inhibition, usual class: inhibitors | Q8JUX6 | 31,000 compounds, 1.1% hits | FRET peptide cleavage, nsP2pro, fluorescence 1 h; note: nearly all actives have a fitted effect of over 60% in size
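Recombinant nsP2pro (150 nM) was preincubated with compound 15 min at room temperature in 10 mM Tris-HCl pH 8.0, 0.01% Tween 20. Peptide 2 FRET substrate (2.5 uM) was then added and fluorescence read after 1 h. Seven-point series, up to 25 uM.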
CHIKV nsP2 cell = cell-based CHIKV nsP2 protease inhibition, secondary. 450 compounds, 10% hits. shares compounds with nsP2pro inh. cell-based CHIKV nsP2 protease reporter assay. Potency, µM (top dose mostly 51.1 µM), inactives show top-dose activity change, negative = inhibition, actives largely listed as inhibitors. AID 1964100; note: nearly all actives have a fitted effect of over 70% in size
NSP2 full ctr = full-length CHIKV NSP2 protease inhibition, selectivity. Potency, µM (doses to about 50.7 µM), for inactives: top-dose activity change, negative = inhibition, hits mostly inhibitors. 410 compounds, 39% hits. Full-length CHIKV NSP2 protease enzymatic counterscreen. shares compounds with nsP2pro inh; note: nearly all actives have a fitted effect of over 65% in size
Furin counterscr = human furin inhibition, counterscreen for nsP2pro inhibitors; Potency, µM (titrated, usually from 50.6 µM), without a hit: top-dose activity change, negative = inhibition, most hits filed as inhibitors; 410 compounds, 6% hits; Recombinant human furin enzymatic counterscreen, fluorogenic substrate; shares compounds with nsP2pro inh
nsP2 NS23 pep = blocks CHIKV nsP2 protease cleavage of endogenous NS2/3 peptide; shares compounds with nsP2pro inh; Purified CHIKV nsP2 protease, endogenous NS2/3 peptide cleavage; Potency, µM (series often up to 51 µM), for inactives: at the highest dose activity change, negative = inhibition, usual class: inhibitors; 410 compounds, 34% hits; note: nearly all actives have a fitted effect of over 55% in size
Papain cs = papain protease inhibition, counterscreen for nsP2pro inhibitors; shares compounds with nsP2pro inh; purified papain protease activity, enzymatic inhibition; Potency, µM (series often up to 51 µM), inactives show at the highest dose activity change, negative = inhibition, actives largely listed as inhibitors; 410 compounds, 5% hits
nsP2pro conf qHTS = confirmation of CHIKV nsP2 protease inhibitors. CHIKV nsP2 protease enzymatic activity, qHTS. shares compounds with nsP2pro inh. Potency, µM (titrated, usually from 25.5 µM), for the others: at the top dose activity change, negative = inhibition, usual class: inhibitors. 410 compounds, 43% hits; note: nearly all actives have a fitted effect of over 75% in size
HCV NS3 4A cs = selectivity counter-screen for CHIKV nsP2 protease inhibitors: HCV NS3/4A; shares compounds with nsP2pro inh; HCV NS3/4A protease biochemical counterscreen; Potency, µM (highest dose often 50.9 µM), usual class: inhibitors; 410 compounds, 20% hits; AID 1964106; note: nearly all actives have a fitted effect of over 55% in size
* hit, by the source's call; ! = not active in a repeat; [ ] = dose if it differs, or a comment. Shown is part of a subset that was picked to be rich in hits. Calls come from the whole dose curve. % is set by controls: 0 for no effect and ±100 for the full control effect; potency is the fitted concentration of half-maximal effect.

Results for Cc1c(C(=O)NCc2cccc(F)c2)oc2c1-c1[nH]ncc1CC2 ?
nsP2pro inh: -32%

How did Cc1ccc(S(=O)(=O)Nc2ccc3nc(-c4cccc(Cl)c4)oc3c2)cc1 do in these assays?
nsP2pro inh: -4%

Results for CCn1cc(C(=O)O)c(=O)c2ccc(C)nc21 ?
nsP2pro inh: -1%

Results for C=C(C)[C@@H]1CC[C@]2(C(=O)O)CC[C@]3(C)[C@H](CCC4[C@@]5(C)CCC(=O)C(C)(C)C5C(O)C[C@]43C)C12 (stereo partly drawn) ?
nsP2pro inh: 3%[10 µM]

What do the screens show for `COc1ccc(OC)c(N2C(=O)C(Cl)=C(N3CCCCC3)C2=O)c1`?
nsP2pro inh: inconclusive; CHIKV nsP2 cell: -11%; NSP2 full ctr: 16µM*; Furin counterscr: -7%; nsP2 NS23 pep: inconclusive; Papain cs: -18%; nsP2pro conf qHTS: 7.1µM*; HCV NS3 4A cs: inactive

What do the screens show for `CN1CCN(c2ccc(NC(=O)c3cccs3)cn2)CC1`?
nsP2pro inh: -10%

How did COc1ccc(CNC(=O)C2CCC(CNS(=O)(=O)c3ccc4c(c3)CCCC(=O)N4)CC2)cc1 (stereo not drawn) do in these assays?
nsP2pro inh: -10%

What do the screens show for `CN1C(C(=O)Nc2ccc(OC(F)(F)F)cc2)=CC(c2cccs2)=NS1(=O)=O`?
nsP2pro inh: -15%

What do the screens show for `O[C@@H]1C[C@@H](c2nc(-c3ccncc3)no2)N(Cc2cccs2)C1`?
nsP2pro inh: -9%[39.2 µM]

How did CCCCOc1ccc(OCCCN2CCOCC2)cc1 do in these assays?
nsP2pro inh: 12%

How did Cc1ccc(OCCn2c(CCNC(=O)c3ccccc3Br)nc3ccccc32)cc1 do in these assays?
nsP2pro inh: -6%

How did CCOc1ccc(NC(=O)c2nc(S(=O)(=O)Cc3ccccc3)ncc2Cl)cc1 do in these assays?
nsP2pro inh: 145%

How did CCc1ccc(CN2CCCC23Cc2ccccc2CNC3=O)s1 (stereo not drawn) do in these assays?
nsP2pro inh: -10%

What do the screens show for `Brc1cccc(-c2nnn3c2nc(N2CCCCC2)c2ccccc23)c1`?
nsP2pro inh: -24%

Results for Cc1nc(-c2cn3c(n2)-c2ccc(-c4cnn(C(C)(C)C(N)=O)c4)cc2OCC3)n(C(C)C)n1 ?
nsP2pro inh: 6%

What do the screens show for `O=C(Nc1ccc(Cl)c(Cl)c1)Nc1nnc(Br)s1`?
nsP2pro inh: -5%

Results for CC1(C)[C@@H](O)CC[C@]2(C)[C@H]3CC=C4[C@@H]5C[C@](C)(C(=O)O)CC[C@]5(C)CC[C@@]4(C)[C@]3(C)CC[C@@H]12 ?
nsP2pro inh: 22%

Results for O=C(NCCCc1ccccc1F)[C@H]1CCC[C@@H](O)C1 ?
nsP2pro inh: -1%

How did Cc1c(C(=O)Nc2ccc(N3C[C@@H](C)O[C@@H](C)C3)nc2)cccc1-c1ccc(OC(F)(F)F)cc1 do in these assays?
nsP2pro inh: inconclusive; CHIKV nsP2 cell: -13%; NSP2 full ctr: 8%; Furin counterscr: -8%; nsP2 NS23 pep: 10%; Papain cs: -10%; nsP2pro conf qHTS: -4%; HCV NS3 4A cs: inactive

How did Cc1ccc(N(C)S(=O)(=O)c2c(-c3ccccc3)csc2C(=O)O)cc1 do in these assays?
nsP2pro inh: -20%

How did CCC(C)/C=C(C)/C=C/C1=CC2=C(Cl)C(=O)C(C)(OC(C)=O)C(=O)C2=CN1C(CCC(=O)O)C(=O)O (stereo not drawn) do in these assays?
nsP2pro inh: -1%[10 µM]

What do the screens show for `CN(C)N(C)C(=O)[C@@]1(Cc2ccccc2)CCCN(C(=O)[C@@H](Cc2c[nH]c3ccccc23)NC(=O)C(C)(C)N)C1`?
nsP2pro inh: 4%

Results for CC(=O)OCC1=C(C(=O)O)N2C(=O)[C@@H](NC(=O)Cc3cccs3)[C@H]2SC1 ?
nsP2pro inh: 0%

What do the screens show for `O=C(NC1CCCCC1)OC[C@H]1C[C@@H]2CCN1C[C@@H]2c1cc(C2CCCC2)nc(-c2ccncc2)n1`?
nsP2pro inh: 7.9µM*; CHIKV nsP2 cell: -50%; NSP2 full ctr: inconclusive; Furin counterscr: inconclusive; nsP2 NS23 pep: inconclusive; Papain cs: -5%; nsP2pro conf qHTS: 9µM*; HCV NS3 4A cs: 15µM*

How did COc1cccc(OCCCN)c1-c1cc(Nc2cnc(C#N)cn2)n[nH]1 do in these assays?
nsP2pro inh: 149%

How did CCC(C)C(=O)OC1CCC=C2C=CC(C)C(CCC3CC(O)CC(=O)O3)C21 (stereo not drawn) do in these assays?
nsP2pro inh: inconclusive; CHIKV nsP2 cell: 37%; NSP2 full ctr: 7%; Furin counterscr: -5%; nsP2 NS23 pep: -11%; Papain cs: -24%; nsP2pro conf qHTS: -15%; HCV NS3 4A cs: inactive

How did COc1cccc(CCC(=O)N2CCC3(CC2)NC(=O)N(c2cccc(F)c2)N3)c1 do in these assays?
nsP2pro inh: 5%

What do the screens show for `Cn1nnnc1Sc1ncnc2scc(-c3cccc(N)c3)c12`?
nsP2pro inh: 1.8µM*; CHIKV nsP2 cell: 21µM*; NSP2 full ctr: -10%; Furin counterscr: -4%; nsP2 NS23 pep: -14%; Papain cs: -6%; nsP2pro conf qHTS: 18%; HCV NS3 4A cs: inactive

What do the screens show for `Oc1c(Br)cc(Br)cc1CNC1CCC(O)CC1` (stereo not drawn)?
nsP2pro inh: 8.8µM*; CHIKV nsP2 cell: -7%; NSP2 full ctr: -5%; Furin counterscr: 4%; nsP2 NS23 pep: -7%; Papain cs: -7%; nsP2pro conf qHTS: -17%; HCV NS3 4A cs: inactive

Results for COc1cccc2cc(C(=O)N3CCN(c4cc(C)ccc4C)CC3)c(=O)oc12 ?
nsP2pro inh: -12%

Results for Cc1ccccc1C(=O)N1C(C(=O)NCc2ccccc2)COC12CCN(C(=O)c1ccco1)CC2 (stereo not drawn) ?
nsP2pro inh: -24%
